USP8 block: human USP8 deubiquitinase inhibition; purified USP8, Ub-rhodamine cleavage fluorescence, 30 min; inhibition, % at 20 µM; AID 1645853; 47,000 tested, 4.2% active; P40818
USP28 block: blocks human USP28 ubiquitin-rhodamine cleavage. Q96RU2. purified USP28, Ub-rhodamine cleavage fluorescence, 30 min. inhibition, % at 25 µM. 47,000 tested, 3% active. AID 1645857
USP10 block: human USP10 deubiquitinase inhibition. inhibition, % at 20 µM. AID 1645856. Q14694. purified USP10, Ub-rhodamine fluorescence, 60 min. 47,000 tested, 1.1% active
USP30 inh: human USP30 deubiquitinase inhibition. purified USP30, Ub-rhodamine cleavage fluorescence. 47,000 tested, 5.3% active. Q70CQ3. inhibition, % at 25 µM
USP17 inh: human USP17-like deubiquitinase inhibition. 47,000 tested, 6.5% active. AID 1645855. inhibition, % at 50 µM. A8MUK1. purified USP17, Ub-rhodamine cleavage fluorescence, 3 h
Target sequence (A8MUK1 whole entry, looked up): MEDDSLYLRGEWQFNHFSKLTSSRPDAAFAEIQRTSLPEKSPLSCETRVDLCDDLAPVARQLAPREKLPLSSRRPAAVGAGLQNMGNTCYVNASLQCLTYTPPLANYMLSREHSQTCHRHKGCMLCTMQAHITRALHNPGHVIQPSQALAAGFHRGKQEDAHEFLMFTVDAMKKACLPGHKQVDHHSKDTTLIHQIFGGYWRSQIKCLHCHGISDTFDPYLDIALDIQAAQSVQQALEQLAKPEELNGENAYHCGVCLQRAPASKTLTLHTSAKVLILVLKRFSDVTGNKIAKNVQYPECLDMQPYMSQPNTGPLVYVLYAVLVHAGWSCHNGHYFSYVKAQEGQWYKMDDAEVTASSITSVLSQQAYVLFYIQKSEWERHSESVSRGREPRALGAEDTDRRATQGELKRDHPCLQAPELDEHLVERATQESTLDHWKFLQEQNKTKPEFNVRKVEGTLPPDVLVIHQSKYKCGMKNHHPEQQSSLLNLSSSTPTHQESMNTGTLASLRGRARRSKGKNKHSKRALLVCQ
Active calls of the source: *. An excerpt weighted towards active compounds, which were near 14% of everything screened. Rule as the data show it: active = inhibition above about 30%; inactive = the rest.

How did O=C(CN1C(=O)c2ccccc2S1(=O)=O)N(CCc1ccccc1)Cc1ccccc1 do in these assays?
USP8 block: 8.7; USP28 block: 9.6; USP10 block: 1.6; USP30 inh: 9.2; USP17 inh: 7.6

How did COc1ccc(OC)c(NC(=O)C2=C(C)Nc3ncnn3C2c2ccccc2OCc2ccc(C)cc2)c1 (centres undefined) do in these assays?
USP8 block: 0.8; USP28 block: -2.6; USP10 block: -6.6; USP30 inh: -19.7; USP17 inh: 58.3*

Results for Cn1c(=O)c2c(nc(N3CCOCC3)n2CCSc2nnnn2-c2ccccc2)n(C)c1=O ?
USP8 block: -16.2; USP28 block: -13.7; USP10 block: -1.1; USP30 inh: 0.0; USP17 inh: -6.9

What do the screens show for `CCOc1ccc(-c2nc(Cn3nnc(C(=O)Nc4ccccc4C)c3C)c(C)o2)cc1`?
USP8 block: 18.8; USP28 block: 16.9; USP10 block: 6.1; USP30 inh: 43.2*

Results for Cc1ccc(NS(=O)(=O)c2cc(C(=O)NCc3ccncc3)ccc2C)c(C)c1 ?
USP8 block: 21.2; USP28 block: 17.2; USP10 block: 1.0; USP30 inh: 19.2; USP17 inh: 10.6

Results for O=C(Nc1nccnc1C(=O)NCc1ccccc1)c1ccccc1 ?
USP8 block: 4.2; USP28 block: -4.4; USP10 block: -0.5; USP30 inh: -9.1; USP17 inh: -24.2

Results for COC(=O)c1c(C)nn(C)c1-c1ccno1 ?
USP8 block: 14.0; USP28 block: 7.4; USP10 block: 0.7; USP30 inh: 30.8*; USP17 inh: 15.7

How did O=C1NC2(CCN(S(=O)(=O)c3ccc(F)c(Cl)c3)CC2)Nc2ccccc21 do in these assays?
USP8 block: 3.8; USP28 block: -7.2; USP10 block: 1.9; USP30 inh: -1.9; USP17 inh: 49.9*

What do the screens show for `O=C1OC(C(=O)N2CCN(S(=O)(=O)c3ccc(F)cc3)CC2)Cc2ccccc21` (centres undefined)?
USP8 block: -56.0; USP28 block: 0.0; USP10 block: -4.0; USP30 inh: -28.9; USP17 inh: 0.1

How did CC(=O)c1ccc(S(=O)(=O)N(C)CCCC(=O)Nc2ccccc2N2CCOCC2)cc1 do in these assays?
USP8 block: 0.5; USP28 block: -1.3; USP10 block: -4.4; USP30 inh: -14.2; USP17 inh: 12.4

Results for CC(C)OC(=O)c1cc2c(ccn2C)n1Cc1ccc2ccccc2n1 ?
USP8 block: 56.0*; USP28 block: -10.7; USP10 block: -9.1; USP30 inh: -136.9; USP17 inh: 10.5

Results for COCCn1cc(CN2CCC(O)(c3ccccc3F)CC2)c2ccccc21 ?
USP8 block: 32.2*; USP28 block: 26.3; USP10 block: -0.1; USP30 inh: 34.7*; USP17 inh: 9.4

What do the screens show for `O=C(O)c1cccnc1N1CCCC1c1ccccc1` (centres undefined)?
USP8 block: 46.7*; USP28 block: -6.7; USP10 block: -1.5; USP30 inh: -15.6; USP17 inh: 4.1

Results for Cc1ccc(-n2nnc(-c3noc(-c4ccccn4)n3)c2C)cc1 ?
USP8 block: -8.5; USP28 block: -5.9; USP10 block: -0.7; USP30 inh: -9.0; USP17 inh: -5.3

How did COc1ccc(CNC(=O)COc2ccccc2-c2nnc(-c3ccccc3)o2)c(OC)c1 do in these assays?
USP8 block: 5.4; USP28 block: -11.6; USP10 block: 3.3; USP30 inh: -0.4; USP17 inh: -1.2

Results for CCOC(=O)c1ccc(NC(=O)C2CCCN(c3nc(-c4ccc(OC)cc4)no3)C2)cc1 (centres undefined) ?
USP8 block: 24.1; USP28 block: 19.4; USP10 block: 4.1; USP30 inh: 37.4*; USP17 inh: 18.8

What do the screens show for `N=C1C(c2nc3ccccc3s2)=C(O)CN1Cc1ccc(F)cc1`?
USP8 block: 33.3*; USP28 block: -19.4; USP10 block: 8.8; USP30 inh: 17.7; USP17 inh: 50.7*

What do the screens show for `CC(C)n1nccc1-c1cnc(CC2CCN(S(C)(=O)=O)CC2)cn1`?
USP8 block: 14.0; USP28 block: 9.9; USP10 block: 0.9; USP30 inh: 31.2*; USP17 inh: 12.9

What do the screens show for `COc1ccc(NC(=O)COC(=O)Cn2cnc3ccccc32)cc1OC`?
USP8 block: -39.6; USP28 block: -9.7; USP10 block: 0.0; USP30 inh: -5.0; USP17 inh: -5.7

What do the screens show for `O=C(CC(c1cccc(F)c1)n1cccc1)NCc1ccc(Cl)cc1` (centres undefined)?
USP8 block: 11.1; USP28 block: 14.5; USP10 block: 9.6; USP30 inh: 37.8*; USP17 inh: 4.9

What do the screens show for `COc1ccccc1C(=O)N1CCC[C@H](Cn2nnc(-c3cccnc3)n2)C1`?
USP8 block: 7.0; USP28 block: 6.7; USP10 block: 0.7; USP30 inh: 4.7; USP17 inh: -0.1

How did Cc1ccc(Cc2nc(-c3cccc(-c4ccn[nH]4)c3)no2)cc1 do in these assays?
USP8 block: 17.5; USP28 block: 45.4*; USP10 block: 10.2; USP30 inh: 2.2; USP17 inh: 10.5

Results for O=C(NCCc1c[nH]c2ccccc12)c1cc2sccc2n1Cc1ccccc1 ?
USP8 block: 10.6; USP28 block: -0.1; USP10 block: 11.3; USP30 inh: -20.6; USP17 inh: 43.6*

Results for CC(C(=O)Nc1ccc(F)c(F)c1)N(c1ccc(Oc2ccccc2)cc1)S(C)(=O)=O (centres undefined) ?
USP8 block: 24.3; USP28 block: 16.3; USP10 block: 6.0; USP30 inh: 10.8; USP17 inh: 12.2

What do the screens show for `CC1CCc2c(cnc3c(C(=O)NC4CCCCC4)cnn23)C1` (centres undefined)?
USP8 block: 17.3; USP28 block: -35.0; USP10 block: -12.1; USP30 inh: -117.7; USP17 inh: 2.1

How did O=c1[nH]c2cc3c(cc2c(=O)n1Cc1nc(-c2ccc(F)cc2)no1)OCO3 do in these assays?
USP8 block: 13.0; USP28 block: -28.4; USP10 block: -3.4; USP30 inh: -176.6; USP17 inh: -29.1

Results for Cc1cncc(C2CCCN2C(=O)c2cc(C)nc3onc(C)c23)n1 (centres undefined) ?
USP8 block: -2.4; USP28 block: 7.9; USP10 block: 0.4; USP30 inh: 8.1; USP17 inh: 6.5

What do the screens show for `COc1ccccc1CCNC(=O)C(=O)c1c(C)n(C)c2ccccc12`?
USP8 block: -2.4; USP28 block: -2.5; USP10 block: 0.1; USP30 inh: -5.7; USP17 inh: 0.7

How did COc1ccc(-n2nnnc2-c2c[nH]c3c(F)cc(F)cc23)cc1 do in these assays?
USP8 block: 30.6*; USP28 block: 16.1; USP10 block: 7.6; USP30 inh: 12.7; USP17 inh: 4.8

How did CC(=O)c1cccc(NC(=O)C2c3ccccc3C(=O)N(C3CCCC3)C23CCCCC3)c1 (centres undefined) do in these assays?
USP8 block: 65.0*; USP28 block: -44.6; USP10 block: -8.3; USP30 inh: -175.0; USP17 inh: -6.8

How did COc1ccc(OC)c(NC(=O)CN(C2CCCCC2)S(=O)(=O)c2ccc(C)cc2)c1 do in these assays?
USP8 block: -15.6; USP28 block: 3.5; USP10 block: 7.4; USP30 inh: 0.2; USP17 inh: -5.7

From PubChem
